Measurements reported in PubChem BioAssay (Tox21).
Results filed as inconclusive are left out. The source made the active and inactive calls. Unless noted, the call rests on the fitted dose curve; in most records, active means well fitted curve in the direction sought with a large enough effect in the repeat runs; inconclusive means weak or mixed curves; inactive means no such curve, though single readings can be large; an effect the other way counts as inactive or inconclusive.

Tests used:
[1] = molecular target: Retinoic acid receptor RXR-alpha (Homo sapiens) (UniProt P19793); assay: qHTS assay to identify small molecule agonists of the RXR signaling pathway (AID 1159527; calls by dose curve; further: nearly all actives have a fitted effect of over 35% in size)
How it was run: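 Fluorescence ratio readout (460 vs 530 nm) from GeneBLAzer RXR-alpha HEK 293T cells after 16 hr compound treatment; cells seeded 5 hr beforehand in low-serum, charcoal-stripped medium.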

[2] = qHTS assay to identify small molecule agonists of the RXR signaling pathway - cell viability counter screen (AID 1159529);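 further: HEK 293T cells carrying an RXR-alpha UAS beta-lactamase reporter; series mostly up to about 77 µM; nearly all actives have a fitted effect of over 50% in size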
How it was run: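 Viability read-out for the RXR-alpha agonist qHTS: luminescent CellTiter-Glo signal after 30 min at RT. HEK 293T bla reporter cells, 2% charcoal-stripped FBS, 16 hr compound incubation; tetraoctyl ammonium bromide as cytotoxic control.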

[3] = qHTS assay to identify small molecule antagonists of the retinoid acid receptor (RAR) signaling pathway - cell viability counter screen (AID 1159551); further: nearly all actives have a fitted effect of over 35% in size
How it was run: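 Retinol-stimulated (1 uM final) C3RL4 cells, compound 6 h, 37 C; readout CellTiter-Glo luminescence (ATP) after 30 min RT incubation.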

[4] = qHTS assay to identify small molecule antagonists of the estrogen related receptor (ERR) signaling pathway from Tox21 library - cell viability counter screen (AID 1224834); further: nearly all actives have a fitted effect of over 30% in size
How it was run: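 After 17.5 h of compound exposure at 37 C, ERR cells are incubated with CellTiter-Fluor for 30 min and fluorescence intensity serves as the viability measure.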

[5] = molecular target: Luciferin 4-monooxygenase (Photinus pyralis) (UniProt P08659); assay: qHTS assay to identify small molecule inhibitors of firefly luciferase (AID 1224835); further: series mostly up to about 120 µM; nearly all actives have a fitted effect of over 25% in size
How it was run: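 Biochemical qHTS: compounds run as interplate titrations against purified firefly enzyme, with D-luciferin and ATP each at its KM concentration. Light output recorded by CCD imaging.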

[6] = qHTS assay to identify small molecule agonists of the constitutive androstane receptor (CAR) signaling pathway - cell viability counter screen (AID 1224836); further: series mostly up to about 92 µM; nearly all actives have a fitted effect of over 45% in size
How it was run: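 Multiplexed viability check: HepG2-CYP2B6-hCAR cells, 15-point compound dosing, 0.75 uM PK11195 final, 23 h at 37 C, CellTiter-Fluor fluorescence.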

[7] = qHTS assay to identify small molecule antagonists of the constitutive androstane receptor (CAR) signaling pathway - cell viability counter screen (AID 1224837); further: series mostly up to about 92 µM; nearly all actives have a fitted effect of over 45% in size
How it was run: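 Counter screen run in HepG2-CYP2B6-hCAR cells: 4 hr settle, compound titration (15 concentrations) with 50 nM CITCO, 23 hr at 37 C/5% CO2, CellTiter-Fluor fluorescence.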

[8] = molecular target: Nuclear receptor subfamily 1 group I member 3 (Homo sapiens) (UniProt Q14994); assay: qHTS assay to identify small molecule antagonists of the constitutive androstane receptor (CAR) signaling pathway (AID 1224838);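 further: HepG2 cells stably expressing hCAR with CYP2B6 luciferase reporter stimulated by CITCO; nearly all actives have a fitted effect of over 40% in size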
How it was run: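 Cell line: HepG2 double-stable for hCAR and CYP2B6-2.2kb reporter. Agonist: CITCO, 50 nM final. Compounds: 15 concentrations, 24 h, 37 C. Detection: ONE-Glo luminescence.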

[9] = molecular target: Nuclear receptor subfamily 1 group I member 3 (Homo sapiens) (UniProt Q14994); assay: qHTS assay to identify small molecule agonists of the constitutive androstane receptor (CAR) signaling pathway (AID 1224839);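 further: HepG2 cells stably carrying human CAR and a CYP2B6 luciferase reporter; series mostly up to about 92 µM; nearly all actives have a fitted effect of over 15% in size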
How it was run: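 Using human hepatoma HepG2 cells engineered with hCAR and a CYP2B6-2.2kb reporter, 15-concentration compound series were incubated 24 h alongside PK11195 at 0.75 uM final, with luminescence quantified afterwards.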

[10] = qHTS assay to identify small molecule antagonists of the estrogen related receptor signaling pathway with the pleiotropic PPARgamma coactivator (PGC) from Tox21 10K library - cell viability counter screen (AID 1224840; active means well fitted cell-killing curve with a large enough effect in the repeat runs, not every such curve was filed as active; further: nearly all actives have a fitted effect of over 40% in size)
How it was run: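 Following seeding of 2,000 PGC/ERR cells/well and 6 hours' incubation, test compounds were delivered in DMSO. The plates then sat 17.5 hours at 37 C before a fluorogenic live-cell protease reagent (CellTiter-Fluor) was read after 30 min.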

[11] = qHTS assay to identify small molecule antagonists of the estrogen related receptor signaling pathway with the pleiotropic PPARgamma coactivator (PGC) from Tox21 10K library (AID 1224841; call rule not given here; further: series mostly up to about 92 µM; actives are mostly falling curves and most rising ones were filed inactive; nearly all actives have a fitted effect of over 50% in size)
How it was run: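 qHTS antagonist format: PGC/ERR cells, 2k/well, compound in DMSO by pin transfer after 6 h attachment, 18 h treatment at 37 C, One-Glo luminescence read at 30 min.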

[12] = qHTS assay to identify small molecule agonists of the estrogen related receptor signaling pathway with the pleiotropic PPARgamma coactivator (PGC) from Tox21 10K library (AID 1224842); further: nearly all actives have a fitted effect of over 15% in size
How it was run: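 PGC/ERR reporter cell line, 2,000 cells per well, incubated 6 h at 37 C before 23 nL compound in DMSO was added. After 18 h at 37 C, One-Glo luminescence read following 30 min at room temperature.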

[13] = qHTS assay to identify small molecule antagonists of the estrogen related receptor (ERR) signaling pathway - cell viability counter screen (AID 1224818); further: series mostly up to about 46 µM
How it was run: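 After a 6 h pre-incubation, ERR cells were dosed by pin tool with compounds, positive/negative controls or DMSO alone. Following 17.5 h at 37 C and 30 min with CellTiter-Fluor, fluorescence was recorded.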

[14] = qHTS assay to identify small molecule antagonists of the estrogen related receptor signaling pathway with the pleiotropic PPARgamma coactivator (PGC) cell viability counter screen (AID 1224822; further: series mostly up to about 46 µM)
How it was run: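 PGC/ERR cells were plated at 2,000 per well and allowed 6 h to settle before compound addition. Following 17.5 h at 37 C, CellTiter-Fluor reagent was added and fluorescence was read 30 min later.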

[15] = qHTS assay to identify small molecule agonists of the retinoic acid receptor (RAR) signaling pathway (AID 1159553)
How it was run: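 Reporter readout comes from luciferase under RARE control in C3RL4 cells; compound exposure lasts 6 hr at 37 C in 5% CO2, and luminescence is recorded following a 30 min room-temperature incubation with reagent.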

Measured: Potency

Sequence of Retinoic acid receptor RXR-alpha (Homo sapiens) (P19793 whole entry, looked up): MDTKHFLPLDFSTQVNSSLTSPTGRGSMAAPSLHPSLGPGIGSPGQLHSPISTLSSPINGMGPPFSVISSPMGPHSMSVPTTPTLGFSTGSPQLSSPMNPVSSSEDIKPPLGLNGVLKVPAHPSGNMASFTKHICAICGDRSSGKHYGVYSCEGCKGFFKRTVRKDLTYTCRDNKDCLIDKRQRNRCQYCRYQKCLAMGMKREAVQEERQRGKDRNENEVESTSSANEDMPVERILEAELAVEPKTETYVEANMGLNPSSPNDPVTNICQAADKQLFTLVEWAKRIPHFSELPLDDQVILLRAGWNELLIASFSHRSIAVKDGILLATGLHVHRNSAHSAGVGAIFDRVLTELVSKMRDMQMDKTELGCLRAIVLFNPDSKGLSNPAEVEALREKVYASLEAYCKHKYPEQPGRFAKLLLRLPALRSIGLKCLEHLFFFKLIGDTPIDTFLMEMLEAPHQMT
Sequence of Nuclear receptor subfamily 1 group I member 3 (Homo sapiens) (Q14994 whole entry, looked up): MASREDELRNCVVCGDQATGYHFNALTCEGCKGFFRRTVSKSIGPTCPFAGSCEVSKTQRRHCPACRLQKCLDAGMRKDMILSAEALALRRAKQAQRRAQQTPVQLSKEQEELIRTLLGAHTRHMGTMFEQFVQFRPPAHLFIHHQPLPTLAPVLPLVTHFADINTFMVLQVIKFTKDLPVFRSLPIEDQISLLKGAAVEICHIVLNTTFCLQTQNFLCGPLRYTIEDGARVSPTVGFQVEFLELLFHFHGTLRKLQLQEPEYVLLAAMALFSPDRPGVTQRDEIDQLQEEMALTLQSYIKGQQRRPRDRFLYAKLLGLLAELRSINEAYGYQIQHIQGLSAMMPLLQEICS
Sequence of Luciferin 4-monooxygenase (Photinus pyralis) (P08659 whole entry, looked up): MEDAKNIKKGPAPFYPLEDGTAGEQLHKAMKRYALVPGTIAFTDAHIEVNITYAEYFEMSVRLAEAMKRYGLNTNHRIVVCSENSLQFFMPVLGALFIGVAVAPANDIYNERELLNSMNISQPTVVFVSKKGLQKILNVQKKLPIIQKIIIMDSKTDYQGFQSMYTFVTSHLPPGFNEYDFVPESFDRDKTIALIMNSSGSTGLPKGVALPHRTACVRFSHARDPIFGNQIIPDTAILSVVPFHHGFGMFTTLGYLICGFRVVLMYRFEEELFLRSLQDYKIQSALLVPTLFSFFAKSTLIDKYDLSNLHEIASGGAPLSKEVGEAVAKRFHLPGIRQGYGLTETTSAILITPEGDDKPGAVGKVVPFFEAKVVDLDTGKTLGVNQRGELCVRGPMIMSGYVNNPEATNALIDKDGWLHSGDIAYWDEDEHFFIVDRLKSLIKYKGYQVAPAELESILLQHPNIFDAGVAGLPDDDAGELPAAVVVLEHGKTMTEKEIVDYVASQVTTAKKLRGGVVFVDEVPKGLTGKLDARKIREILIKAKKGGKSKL

CCCOC(=O)c1ccccc1
not listed: [13] | [14] | [15]
inactive: all other assays above

COCCCN
not listed: [11] | [12] | [13] | [14] | [15]
inactive: all other assays above

COc1ccc(N)c(C)c1
not listed: [11] | [12] | [13] | [14] | [15]
inactive: all other assays above

N#Cc1ccccc1
not listed: [13] | [14] | [15]
inactive: all other assays above

CNC(=O)Oc1ccc2c(c1)[C@]1(C)CCN(C)[C@@H]1N2C
not listed: [5] | [11] | [12] | [15]
inactive: all other assays above

C=C(C)[C@H]1CC=C(C)C(=O)C1
inactive: [1] | [2] | [3] | [4] | [5] | [6] | [7] | [10]

CCCCCCCC=O
inactive: [1] | [2] | [3] | [4] | [6] | [7] | [10]

CCNC(=S)NCC
not listed: [11] | [12] | [13] | [14] | [15]
inactive: all other assays above

COc1ccc(OC)cc1
not listed: [9] | [13] | [14] | [15]
inactive: all other assays above

CC(C)c1cccc(C(C)C)c1
not listed: [5] | [8] | [9] | [13] | [14]
inactive: all other assays above

CN(C)c1ccc(O)c2c1C[C@H]1C[C@H]3[C@H](N(C)C)C(=O)C(C(N)=O)=C(O)[C@@]3(O)C(=O)C1=C2O
not listed: [4] | [11] | [12] | [13] | [14] | [15]
inactive: all other assays above

CC(=O)OCCOC(C)=O
not listed: [9] | [11] | [12] | [13] | [14] | [15]
inactive: all other assays above

OC1C(O)C(O)C(O)C(O)C1O (stereo not given)
inactive: [1] | [2] | [3] | [4] | [5] | [6] | [7] | [10]

C[Si]1(C)O[Si](C)(C)O[Si](C)(C)O[Si](C)(C)O1
inactive: [1] | [2] | [3] | [4] | [6] | [7] | [8] | [10]
